Experimental data published in PubChem BioAssay (EPA / NIEHS).
Where “and” joins values, the source holds several entries; their conditions need not be identical. Equal values may be shown once. Results filed as inconclusive are left out. Calls of active or inactive are those of the source. The calls were made as follows, unless noted: active = hit-call score of the fitted dose curve at least 0.9, where 1 is the maximum; inconclusive = response in the unintended direction; inactive = score below 0.9.

Tests used:
[1] = Tanguay_ZF_120hpf_PFIN_legacy: (Legacy) Oregon State University Tanguay Lab 120 Hour Post-fertilization zebrafish Assay for Pectoral Fin Malformation (AID 2283648);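 also: each larva judged yes or no for fin defect by brightfield with dead larvae skipped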
Outline: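 Binary pectoral fin malformation call at 120 hpf by brightfield microscopy; 5D wild-type zebrafish, chorion removed at 4 hpf, one embryo per well from 6 hpf, static exposure at 28C; DMSO (0.64% final) as baseline.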

[2] = Tanguay_ZF_120hpf_CFIN_legacy: (Legacy) Oregon State University Tanguay Lab 120 Hour Post-fertilization zebrafish Assay for Caudal Fin Malformation (AID 2283649)
Outline: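 Binary brightfield scoring of caudal fin defects at 120 hpf after static, light-shielded exposure at 28C from 6 hpf. Tropical 5D embryos, chorion removed with pronase at 4 hpf, final DMSO 0.64%.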

[3] = Tanguay_ZF_120hpf_PIG_legacy: (Legacy) Oregon State University Tanguay Lab 120 Hour Post-fertilization zebrafish Assay for Pigmentation Malformation (AID 2283650);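 also: dechorionated Tropical 5D zebrafish embryos exposed singly from 6 to 120 hpf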
Outline: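 Brightfield scoring of pigmentation malformation at 120 hpf, recorded as binary present/absent per larva. Exposure: dechorionated 5D wild-type embryos, one per well, static from 6 hpf at 28C, final DMSO 0.64% (vol/vol). Dead embryos not scored.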

[4] = Tanguay_ZF_120hpf_CIRC_legacy: (Legacy) Oregon State University Tanguay Lab 120 Hour Post-fertilization zebrafish Assay for Circulatory Malformation (AID 2283651)
Outline: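 Static exposure, 6–120 hpf, 28C, sealed and dark; one dechorionated 5D embryo/well; DMSO 0.64% v/v final. Binary circulation endpoint by brightfield; dead embryos not scored.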

[5] = Tanguay_ZF_120hpf_SWIM_legacy: (Legacy) Oregon State University Tanguay Lab 120 Hour Post-fertilization zebrafish Assay for Swim Bladder Malformation (AID 2283654);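 also: swim bladder malformation in each larva scored yes or no under brightfield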
Outline: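 Tropical 5D embryos dechorionated at 4 hpf; 1 embryo/well from 6 hpf; static, sealed, dark exposure at 28C until 120 hpf; final DMSO 0.64%; 5uM trimethyltin chloride positive control; swim bladder defect recorded yes/no; dead embryos not scored.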

[6] = Tanguay_ZF_120hpf_TRUN_legacy: (Legacy) Oregon State University Tanguay Lab 120 Hour Post-fertilization zebrafish Assay for Truncated Body (AID 2283655)
Outline: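 Binary presence/absence of truncated body is recorded at 120 hpf by brightfield, with non-mortality endpoints skipped after death. Exposure is static from 6 hpf in sealed dark plates at 28C, using dechorionated wild-type zebrafish, 0.64% DMSO.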

[7] = Tanguay_ZF_120hpf_NC_legacy: (Legacy) Oregon State University Tanguay Lab 120 Hour Post-fertilization zebrafish Assay for Notochord and Tail Malformation (AID 2283656)
Outline: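 Binary notochord-distortion calls, made by brightfield inspection, form the read-out; activity is fitted in the positive direction against DMSO. Exposure ran statically from 6 to 120 hpf at 28C with 0.64% DMSO.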

[8] = Tanguay_ZF_120hpf_TR_legacy: (Legacy) Oregon State University Tanguay Lab 120 Hour Post-fertilization zebrafish Assay for Touch Response (AID 2283667)
Outline: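 Binary touch-response call at 120 hpf, analysed as gain of signal versus DMSO baseline. Wild-type 5D larvae, static exposure at 28C, 0.64% DMSO final; 5uM trimethyltin chloride as positive control.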

[9] = CCTE_Padilla_ZF_144hpf_TERATOSCORE: (Legacy) CCTE's 144 Hour Post-fertilization zebrafish Assay Teratoscore, Padilla Lab (AID 2283679; active = hit-call score of the fitted dose curve at least 0.9, where 1 is the maximum; inactive = score below 0.9;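 as to AC50: zebrafish embryos with chorions exposed by immersion from 6-8 hpf to 5 dpf with daily renewal; teratogenicity score from eye scoring of death hatching and malformations at 144 hpf; higher score means more developmental defects relative to DMSO baseline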)
Outline: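 Larvae scored by eye at 144 hpf for death, hatching and malformations after a day in clean Hanks'. Before that, daily-renewed exposure at 80 uM (0.4% DMSO, 26C) from roughly 6-8 hpf through 5 dpf, 4 embryos per chemical.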

[10] = STM_H9_OrnithineISnorm_perc: Stemina devTOX quickPredict H9 human embryonic stem cell (hESC)-based Assay for Ornithine (ORN) Metabolite Biomarker, Normalized (AID 2283712; active = hit-call score of the fitted dose curve at least 0.9, where 1 is the maximum; inactive = score below 0.9;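 also: ornithine released into spent medium during last day measured by mass spectrometry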)
Outline: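 UPLC-HRMS readout: endogenous ornithine EIC area / 13C-ORN internal standard, then % of 0.1% DMSO median. H9 hESCs (pluripotent), 72h exposure, re-dosed with fresh media q24h; last 24-h spent media, deproteinized in 40% acetonitrile.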

[11] = STM_H9_CystineISnorm_perc: Stemina devTOX quickPredict H9 human embryonic stem cell (hESC)-based Assay for Cystine (CYSS) Metabolite Biomarker, Normalized (AID 2283713; active = hit-call score of the fitted dose curve at least 0.9, where 1 is the maximum; inactive = score below 0.9)
Outline: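 UPLC-HRMS read-out: endogenous cystine peak area in spent medium, normalized to isotope-labeled internal standard and to median of 0.1% DMSO controls. Pluripotent H9 cells, 72h exposure, daily medium/compound replenishment; medium from last 24h sampled.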

[12] = Tanguay_ZF_120hpf_ActivityScore_legacy: (Legacy) Oregon State University Tanguay Lab 120 Hour Post-fertilization zebrafish Assay Score for Activity (AID 2283742);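 as to AC50: dechorionated Tropical 5D wild-type zebrafish embryos held singly per well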
Outline: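 Dechorionated 5D embryos, one per well, static exposure 6–120 hpf, 28C, sealed and dark; final DMSO 0.64% (vol/vol). Brightfield binary scoring of mortality plus 18 endpoints; gain-of-signal fit versus DMSO baseline.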

[13] = tested on: Thyroperoxidase (TPO), gene 54314; test: CCTE_Simmons_AUR_rTPO: CCTE's Amplex UltraRed Assay for Thyroperoxidase (TPO) Inhibition, Simmons Lab (AID 2283662);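 as to AC50: potency for loss of signal meaning inhibition of peroxidase activity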
Outline: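 Rat thyroid microsomes (5 ug protein) with 25 uM Amplex UltraRed and 300 uM H2O2 in 200 mM phosphate buffer, 30 min at 37C in dark; fluorescence 544/590 nm. Eight concentrations, 5 nM–87.5 uM final, 0.5% DMSO, triplicate biological replicates.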

[14] = CCTE_Simmons_CellTiterGLO_HEK293T: Viability Assessment in CCTE's Assays for Thyroperoxidase (TPO) Inhibition, Simmons Lab (AID 2283665);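 as to AC50: cells exposed to compound for 24 h before readout; actives reduce ATP signal below DMSO vehicle meaning cytotoxicity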
Outline: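 Luminescent ATP readout (CellTiter-Glo, 20 min at room temperature) after 24 hr exposure of HEK293T cells to 5 nM–87.5 uM final compound; signal loss relative to DMSO vehicle indicated cytotoxicity; dichlone titrated as positive control.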

[15] = read-out: solute carrier (SLC22A6), SLC22A6 (gene 9356); test: LTEA_HepaRG_SLC22A6: Life Technologies and Expression Analysis (LTEA) Assay for solute carrier (SLC22A6) using HepaRG (AID 2283653; active = hit-call score of the fitted dose curve at least 0.9, where 1 is the maximum; inactive = score below 0.9); settings: mRNA level, 48 h; actives raise or lower the signal
Outline: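 SLC22A6 transcript was measured by TaqMan qRT-PCR, normalized to three housekeeping genes, after 48 h duplicate exposure of HepaRG cells (100 uM top, half-log steps, 0.5% DMSO); bidirectional fit against vehicle.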

[16] = read-out: solute carrier (SLC10A1), SLC10A1 (gene 6554); test: LTEA_HepaRG_SLC10A1: Life Technologies and Expression Analysis (LTEA) Assay for solute carrier (SLC10A1) using HepaRG (AID 2283657; active = hit-call score of the fitted dose curve at least 0.9, where 1 is the maximum; inactive = score below 0.9); settings: mRNA level, 48 h; actives raise or lower the signal
Outline: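 HepaRG, 48 h exposure, 8-pt half-log curve from 100 uM in 0.5% DMSO, duplicates. Read-out: TaqMan qRT-PCR of SLC10A1 mRNA, normalized to three housekeeping genes. Gain/loss fit vs DMSO baseline.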

[17] = read-out: matrix metalloproteinase-1 (MMP1), MMP1 (gene 4312); test: LTEA_HepaRG_MMP1: Life Technologies and Expression Analysis (LTEA) Assay for matrix metalloproteinase-1 (MMP1) using HepaRG (AID 2283658; active = hit-call score of the fitted dose curve at least 0.9, where 1 is the maximum; inactive = score below 0.9); settings: mRNA level, 48 h; actives raise or lower the signal
Outline: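 qRT-PCR (TaqMan, Fluidigm arrays) of MMP1 transcript, normalized against three housekeeping genes and fitted in both directions relative to 0.5% DMSO vehicle. Human HepaRG cultures received duplicate 48 h exposures across 8 points, highest 100 uM with half-log steps.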

[18] = read-out: Cytochrome P450 (CYP24A1_1), CYP24A1 (gene 1591); test: LTEA_HepaRG_CYP24A1_1: Life Technologies and Expression Analysis (LTEA) Assay for Cytochrome P450 (CYP24A1_1) using HepaRG (AID 2283671; active = hit-call score of the fitted dose curve at least 0.9, where 1 is the maximum; inactive = score below 0.9); settings: mRNA level, 48 h; actives raise or lower the signal
Outline: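 Readout is CYP24A1 transcript level by qRT-PCR, normalized to three housekeeping genes, with gain or loss of signal fitted against 0.5% DMSO. Human HepaRG cells received compound for 48 h at up to 100 uM.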

[19] = STM_H9_OrnCyssISnorm_ratio: Stemina devTOX quickPredict H9 human embryonic stem cell (hESC)-based Assay for Ornithine (ORN):Cystine (CYSS) Ratio (AID 2283714)
Outline: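 UPLC-HRMS of spent media: ORN/CYSS ratio of internal-standard-normalized percentages, DMSO (0.1%) baseline. Pluripotent H9 hESCs, 72h exposure, daily re-dosing with fresh media; last 24h media collected.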

[20] = read-out: kallikrein-3 (KLK3), KLK3 (gene 354); test: LTEA_HepaRG_KLK3: Life Technologies and Expression Analysis (LTEA) Assay for kallikrein-3 (KLK3) using HepaRG (AID 2283652; active = hit-call score of the fitted dose curve at least 0.9, where 1 is the maximum; inactive = score below 0.9); settings: mRNA level, 48 h; actives raise or lower the signal
Outline: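 KLK3 transcript levels were measured by TaqMan qRT-PCR with normalisation to three housekeeping genes. HepaRG cultures received chemicals for 48 h at up to 100 uM (half-log, 8 points, 0.5% DMSO vehicle), fitted in both directions against DMSO.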

Measured: AC50

CC(C)CCO
active: [11] 0.118 µM
not listed: [13] | [14] | [15] | [16] | [17] | [18] | [19] | [20]
inactive: all other assays above

CCn1nc(Cc2ccccc2)cc1C1CCN(C[C@H]2C[C@H](N(C)[C@@H](C(=O)O)C(C)C)C[C@@H]2c2cccc(F)c2)CC1
active: [13] 30.7 µM | [14] 42.8 µM
inactive: [1] | [2] | [3] | [4] | [5] | [6] | [7] | [8] | [12]

CC/C(=C\C(=N/O)C(N)=O)C(C)[N+](=O)[O-] (stereo not drawn)
active: [13] 26.3 µM
not listed: [10] | [11] | [15] | [16] | [17] | [18] | [19] | [20]
inactive: all other assays above

O=C(O)c1cccc(Oc2ccccc2)c1
active: [9] 65.2 µM
not listed: [7] | [8] | [10] | [11] | [13] | [14] | [19] | [20]
inactive: all other assays above

CCCCC(CC)COC(=O)c1ccc(C(=O)OCC(CC)CCCC)cc1 (stereo not drawn)
inactive: [1] | [2] | [3] | [4] | [5] | [6] | [7] | [8]

O=C(O)CC(O)C(=O)O (stereo not drawn)
inactive: [1] | [2] | [3] | [4] | [5] | [6] | [7] | [8]

C1=CCCC=CCCC=CCC1
inactive: [1] | [2] | [3] | [4] | [5] | [6] | [7] | [8]

O=c1n(CC2CO2)c(=O)n(CC2CO2)c(=O)n1CC1CO1 (stereo not drawn)
active: [13] 21.1 µM | [10] 0.49 µM | [11] 0.166 µM | [19] 0.295 µM
not listed: [9] | [15] | [16] | [17] | [18] | [20]
inactive: all other assays above

O=C(OC[C@H]1O[C@@H](OC(=O)c2cc(O)c(O)c(OC(=O)c3cc(O)c(O)c(O)c3)c2)[C@H](OC(=O)c2cc(O)c(O)c(OC(=O)c3cc(O)c(O)c(O)c3)c2)[C@@H](OC(=O)c2cc(O)c(O)c(OC(=O)c3cc(O)c(O)c(O)c3)c2)[C@@H]1OC(=O)c1cc(O)c(O)c(OC(=O)c2cc(O)c(O)c(O)c2)c1)c1cc(O)c(O)c(OC(=O)c2cc(O)c(O)c(O)c2)c1
active: [13] 1.03 µM | [14] 1.41 µM | [9] 4.71 µM
inactive: [1] | [2] | [3] | [4] | [5] | [6] | [7] | [8]

CC[C@H](C)C(=O)O[C@H]1C[C@@H](C)C=C2C=C[C@H](C)[C@H](CC[C@@H]3C[C@@H](O)CC(=O)O3)[C@H]21
active: [13] 40.3 µM and 43.8 µM | [9] 7.47 nM and 5.89 nM and 5.45 nM | [11] 13.2 µM | [19] 6.84 µM
not listed: [12] | [15] | [16] | [17] | [18] | [20]
inactive: all other assays above

NC(=O)NO
active: [13] 43.8 µM | [10] 371 µM | [11] 153 µM | [19] 392 µM
inactive: [1] | [2] | [3] | [4] | [5] | [6] | [7] | [14] | [8]

CC(C)CCCCCCOC(=O)c1ccc(C(=O)OCCCCCCC(C)C)c(C(=O)OCCCCCCC(C)C)c1
not listed: [9] | [10] | [11] | [12] | [13] | [14] | [19]
inactive: all other assays above

CCNc1ccccc1
inactive: [1] | [2] | [3] | [4] | [5] | [6] | [7] | [13] | [14] | [8]

On1ccccc1=S
active: [5] 0.0615 µM | [7] 0.561 µM | [13] 17.5 µM | [9] 27.7 µM | [10] 8.49 µM | [11] 5.86 µM | [19] 7.94 µM
inactive: [1] | [2] | [3] | [4] | [6] | [14] | [8]

Cn1c(=O)cc(Oc2ccc(F)cc2F)c2cnc(NCC(C)(C)O)nc21
not listed: [13] | [14] | [15] | [16] | [17] | [18] | [20]
inactive: all other assays above

Oc1ccc2c(c1)-c1ccccc1C2
active: [1] 36 µM | [2] 35.1 µM | [3] 41 µM | [13] 10.6 µM | [14] 60.1 µM | [8] 32.1 µM | [9] 32.9 µM
inactive: [4] | [5] | [6] | [7]

CCC(C)(C)C(=O)O[C@H]1C[C@@H](C)C=C2C=C[C@H](C)[C@H](CC[C@@H]3C[C@@H](O)CC(=O)O3)[C@H]21
active: [1] 0.652 µM | [3] 0.666 µM | [13] 43.8 µM | [14] 43.8 µM | [8] 0.664 µM | [9] 115 nM and 2.58 nM and 7.92 nM | [10] 0.000728 µM | [12] 0.403 µM
inactive: [2] | [4] | [5] | [6] | [7] | [11]

CCCCC(CC)COC(=O)CCCCCCCCC(=O)OCC(CC)CCCC (stereo not drawn)
inactive: [1] | [2] | [3] | [4] | [5] | [6] | [7] | [8] | [9] | [12]
